From PubChem BioAssay
Calls of active or inactive are those of the source. Unless noted, how the calls were made is not given here.

Tests used:
[1] = HepG2 liver cancer cell viability effects, profiling panel, resazurin fluorescence, 24 h, PK04 Diversity Set (AID 1172); settings: higher = more signal
[2] = basal S. cerevisiae growth modulation, no modifier, primary screen, OD600, strain BY4716, 24 h, basal condition (AID 1173); settings: OD600, 24 h, higher = more signal, called active from +8 up or from −8 down
[3] = MM1S myeloma cell viability, profiling panel, resazurin fluorescence, basal, 24 h, PK04 Diversity Set (AID 1174); settings: higher = more signal, called active from +8 up or from −8 down;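 further: MM1S multiple myeloma cell line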
[4] = molecular target: Dihydroorotate dehydrogenase (quinone), mitochondrial (Plasmodium falciparum (isolate 3D7)) (UniProt Q08210); assay: PfDHODH enzyme inhibitors, primary screen, biochemical, C-terminal His tag, absorbance 600 nm (AID 1175); settings: DCIP absorbance 600 nm, higher = more signal, called active from +8 up or from −8 down;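 further: recombinant parasite enzyme with a five histidine tag at its C terminus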
Sequence of Dihydroorotate dehydrogenase (quinone), mitochondrial (Plasmodium falciparum (isolate 3D7)) (Q08210 whole entry, looked up): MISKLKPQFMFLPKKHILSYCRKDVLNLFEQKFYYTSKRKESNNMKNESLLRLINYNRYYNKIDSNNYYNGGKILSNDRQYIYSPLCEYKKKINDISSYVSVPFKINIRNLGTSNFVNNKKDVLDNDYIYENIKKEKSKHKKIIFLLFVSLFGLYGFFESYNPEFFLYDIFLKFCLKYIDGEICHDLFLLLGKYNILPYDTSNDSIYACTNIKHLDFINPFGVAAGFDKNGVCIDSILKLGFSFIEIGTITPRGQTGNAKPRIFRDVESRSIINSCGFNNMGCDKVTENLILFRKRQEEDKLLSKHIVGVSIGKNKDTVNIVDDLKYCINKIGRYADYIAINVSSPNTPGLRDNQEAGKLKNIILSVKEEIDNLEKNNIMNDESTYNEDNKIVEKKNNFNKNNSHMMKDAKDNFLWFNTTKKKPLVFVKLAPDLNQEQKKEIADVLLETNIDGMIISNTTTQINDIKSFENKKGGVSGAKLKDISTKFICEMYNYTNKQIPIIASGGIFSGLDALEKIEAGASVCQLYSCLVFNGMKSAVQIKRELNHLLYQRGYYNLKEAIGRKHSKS

[5] = P. aeruginosa biofilm formation inhibitors, primary screen, strain PAO1, LB-PBS medium, absorbance 600 nm (AID 1176); settings: P. aeruginosa PAO1 growth/biofilm, A600, 12 h; higher = more signal
[6] = S. cerevisiae RM11-1a growth modifiers, primary screen, strain RM11-1a, OD600, basal, 24 h (AID 1177); settings: OD600, 24 h, higher = more signal, called active from +8 up or from −8 down;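 further: cultures grown under basal conditions with no added stressor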
[7] = E. coli acrAB mutant growth effects, primary screen, E. coli filamentation inducers, strain DRC39, OD650, 24 h (AID 1178); settings: higher = more signal, called active from +8 up or from −8 down;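 further: growth measured as culture turbidity by optical density at 650 nm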
[8] = E. coli acrAB mutant growth effects, primary screen, E. coli filamentation inducers, strain DRC39, OD650, 48 h (AID 1179);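 further: screen aims at cell division blockers that make cells filament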; settings: E. coli DRC39 delta-acrAB growth, higher = more signal, called active from +8 up or from −8 down
[9] = RPMI8226 myeloma cell viability, profiling panel, resazurin fluorescence, basal, 24 h, PK04 Diversity Set (AID 1180); settings: higher = more signal;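 further: RPMI8826 multiple myeloma cell line at 5000 cells per well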
[10] = molecular target: E3 ubiquitin-protein ligase XIAP (Homo sapiens) (UniProt P98170); assay: XIAP binders, primary screen, biophysical, small-molecule microarray, fluorescence 635 nm (AID 1181); settings: small-molecule microarray binding, higher = more signal;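 further: score merges 667 nm emission and signal to noise over triplicate slides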
Sequence of E3 ubiquitin-protein ligase XIAP (Homo sapiens) (P98170 whole entry, looked up): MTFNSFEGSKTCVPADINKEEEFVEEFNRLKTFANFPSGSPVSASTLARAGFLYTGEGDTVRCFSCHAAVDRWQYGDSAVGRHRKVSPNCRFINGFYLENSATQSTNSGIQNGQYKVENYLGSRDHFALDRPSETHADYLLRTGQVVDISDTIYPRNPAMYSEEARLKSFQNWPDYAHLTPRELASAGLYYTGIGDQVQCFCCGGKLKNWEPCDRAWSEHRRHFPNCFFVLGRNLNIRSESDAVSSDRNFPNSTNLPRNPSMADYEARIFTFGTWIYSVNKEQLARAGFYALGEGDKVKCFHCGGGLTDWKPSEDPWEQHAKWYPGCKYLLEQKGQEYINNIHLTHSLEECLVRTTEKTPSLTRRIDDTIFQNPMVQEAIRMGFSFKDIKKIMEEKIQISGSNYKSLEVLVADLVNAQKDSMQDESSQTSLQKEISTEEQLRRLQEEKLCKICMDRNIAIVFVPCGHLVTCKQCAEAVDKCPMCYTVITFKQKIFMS

[11] = tested on: XIP peptide (Xip251-270) binding; assay: small-molecule binders of XIP peptide, primary screen, biochemical, small-molecule microarray, fluorescence 635/667 nm, 0.1 µg/mL protein (AID 1182); settings: fluorescent protein binding, 635 nm, higher = more signal, called active from +8 up or from −8 down
XIP peptide (Xip251-270) = assay: small-molecule binders of XIP peptide, primary screen, biochemical, small-molecule microarray, fluorescence 635/667 nm, 0.5 µg/mL protein (AID 1183); settings: small-molecule microarray binding, fluorescence 635 nm; higher = more signal
[12] = Plasmodium falciparum growth inhibition, primary screen, strain 3D7, DAPI fluorescence, 100 nL (AID 1184);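 further: parasites grown inside human red blood cells in medium with human serum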; settings: P. falciparum 3D7 growth, 3 d, higher = more signal
[13] = molecular target: Homeobox protein Hox-A13 (Mus musculus) (UniProt Q62424); assay: inhibitors of HoxA13-DNA binding, primary screen, biochemical, fluorescence polarization, labeled oligonucleotide (AID 1185); settings: 15 min, higher = more signal, called active from +8 up or from −8 down
Sequence of Homeobox protein Hox-A13 (Mus musculus) (Q62424 whole entry, looked up): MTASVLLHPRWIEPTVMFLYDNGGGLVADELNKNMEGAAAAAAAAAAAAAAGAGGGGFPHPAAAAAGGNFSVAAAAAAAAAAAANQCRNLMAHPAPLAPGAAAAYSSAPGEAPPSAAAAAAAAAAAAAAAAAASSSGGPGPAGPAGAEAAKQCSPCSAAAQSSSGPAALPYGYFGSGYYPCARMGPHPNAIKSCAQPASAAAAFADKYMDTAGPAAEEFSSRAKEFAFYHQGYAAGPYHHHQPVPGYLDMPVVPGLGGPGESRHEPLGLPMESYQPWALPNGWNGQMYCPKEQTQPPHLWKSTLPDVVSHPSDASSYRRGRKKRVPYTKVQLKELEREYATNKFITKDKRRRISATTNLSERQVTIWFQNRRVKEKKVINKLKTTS

[14] = inhibitors of hydroxyurea-induced Chk1 phosphorylation, primary screen, imaging, HeLa, phospho-Chk1 antibody, percent positive cells (AID 1186); settings: hydroxyurea-induced phospho-Chk1 immunofluorescence imaging, higher = more signal
[15] = inhibitors of hydroxyurea-induced Chk1 phosphorylation, primary screen, imaging, HeLa, phospho-Chk1 nuclear intensity (AID 1187); settings: hydroxyurea-induced phospho-Chk1 immunofluorescence imaging, higher = more signal

SMILES | z-score [1] | z-score [2] | z-score [3] | composite z-score [4] | z-score [5] | z-score [6] | z-score [7] | z-score [8] | z-score [9] | composite z-score [10] | composite z-score [11] | composite z-score (XIP peptide (Xip251-270)) | z-score [12] | z-score [13] | z-score [14] | z-score [15]
CC(C)(C)OC(=O)CC[C@@]1(C(=O)N2CCCCC2)N=C(c2ccc(OCCCO)cc2)O[C@@H]1c1ccccc1 | 0.426 | -0.563 (inactive) | -0.76 (inactive) | -0.159 (inactive) | 0.935 (inactive) | 0.262 (inactive) | -0.174 (inactive) | -1.53 (inactive) | 0.0487 | 0.138 | 0.671 (inactive) | 0.267 | -2.03 | -5.06 (inactive) | -0.102 (inactive) | -0.0985 (inactive)
CCOC(=O)C1=CC[C@@H](c2ccccc2)N(S(=O)(=O)c2ccc(C)cc2)[C@H]1c1ccc(CC)cc1 | 0.963 | 1.82 (inactive) | -0.342 (inactive) | 0.207 (inactive) | 0.806 (inactive) | 1.25 (inactive) | -0.692 (inactive) | 0.629 (inactive) | -0.224 | -0.11 | -0.223 (inactive) | 0.487 | -1.89 | 0.868 (inactive) | -0.0619 (inactive) | -0.606 (inactive)
O=C1NC(=O)C2C1C=CC(C(O)c1ccc(I)cc1)N2Nc1ccccn1 (stereo not given) | -1.45 | -0.27 (inactive) | -0.766 (inactive) | 0.309 (inactive) | 1.48 (inactive) | 0.275 (inactive) | -0.062 (inactive) | -0.495 (inactive) | -1.01 | 0.189 | 0.932 (inactive) | 0.457 | 1.04 | -1.85 (inactive) | 0.955 (inactive) | 0.534 (inactive)
CC(c1ccccc1)C(O)C1C=CC2C(=O)N(c3ccccc3)C(=O)C2N1Nc1ccccc1 (stereo not given) | -1.45 | -0.652 (inactive) | -1.4 (inactive) | -0.191 (inactive) | 0.67 (inactive) | 0.0166 (inactive) | -0.0789 (inactive) | -0.565 (inactive) | -1.28 | 0.255 | 1.06 (inactive) | 0.807 | -0.417 | -2.4 (inactive) | 0.2 (inactive) | 0.175 (inactive)
O=C(O)[C@@]1(CCS(=O)(=O)c2ccccc2)N=C(c2ccc(OCCCO)cc2)O[C@H]1c1ccccc1 | 0.489 | -1.11 (inactive) | 0.409 (inactive) | -0.0555 (inactive) | -1.27 (inactive) | -0.357 (inactive) | 0.28 (inactive) | -0.275 (inactive) | 1.26 | 0.0952 | 1.15 (inactive) | 0.392 | -0.471 | -5.76 (inactive) | 0.0733 (inactive) | 0.0816 (inactive)
C#CCN1[C@H](/C=C/C2CC2)[C@H](Cc2ccccc2)OC(=O)[C@@H]1Cc1ccccc1 | 0.512 | 0.169 (inactive) | 0.214 (inactive) | -0.627 (inactive) | -0.283 (inactive) | 0.0319 (inactive) | -0.463 (inactive) | -0.144 (inactive) | 0.454 | 0.0853 | 1.42 (inactive) | 0.513 | -0.568 | -0.837 (inactive) | -0.315 (inactive) | -0.418 (inactive)
[N-]=[N+]=NCc1ccccc1C[C@@]1(C(=O)NCC(O)CO)N=C(c2ccc(OCCCO)cc2)O[C@@H]1c1ccccc1 (stereo not given in full) | -1.07 | -2.07 (inactive) | -0.243 (inactive) | -0.0675 (inactive) | 0.466 (inactive) | 0.355 (inactive) | 1.39 (inactive) | 0.322 (inactive) | -0.645 | 0.19 | 0.691 (inactive) | 0.684 | -2.03 | -4.12 (inactive) | -0.0558 (inactive) | 0.274 (inactive)
[N-]=[N+]=Nc1ccccc1C[C@@]1(C(=O)N2CCCCC2)N=C(c2ccc(OCCCO)cc2)O[C@@H]1c1ccccc1N=[N+]=[N-] | -0.45 | -0.893 (inactive) | -2.09 (inactive) | -0.0853 (inactive) | 0.578 (inactive) | 1.48 (inactive) | 0.472 (inactive) | 0.208 (inactive) | -3.1 | -0.0102 | 0.973 (inactive) | 0.0553 | -2.42 | -4.67 (inactive) | -0.425 (inactive) | -0.286 (inactive)
O=C1C2C=CC(C(O)COCc3ccccc3)N(Nc3ccc([N+](=O)[O-])cc3)C2C(=O)N1c1ccccc1 (stereo not given) | 0.0505 | 0.858 (inactive) | 0.391 (inactive) | -0.262 (inactive) | 0.589 (inactive) | 0.498 (inactive) | 0.24 (inactive) | 0.613 (inactive) | 0.948 | 0.0604 | -0.183 (inactive) | -0.006 | -1.2 | -3.13 (inactive) | 0.0045 (inactive) | 0.54 (inactive)
O=C1C2C=CC(C(O)c3ccc(F)cc3)N(Nc3ccc([N+](=O)[O-])cc3)C2C(=O)N1c1ccccc1 (stereo not given) | 0.349 | 0.579 (inactive) | -0.115 (inactive) | -0.0421 (inactive) | 0.862 (inactive) | -0.228 (inactive) | -1.47 (inactive) | -0.639 (inactive) | -0.152 | 0.135 | 0.224 (inactive) | 0.942 | -0.255 | -4.16 (inactive) | 0.137 (inactive) | 0.653 (inactive)
